Among all 5,500 compounds or so, about 2,000 (36%) were called active. About 18% were inconclusive and are not listed. Cut-off read from the data, not from the text of the source: active = normalized growth mostly below about 0.91 (no sharp cut-off); inconclusive = no clear call, values can overlap the other calls; inactive = mostly above about 0.92. The list shows a part of the results.
Experiment: chemical genetic growth profiling, strain panel (AID 1159580);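 note: tested at 20 µM; growth read once vehicle control cultures reached saturation at 30 °C; 1 = growth at the plate median or of vehicle wells; lower values mean less growth of the strain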
Conditions: S. cerevisiae deletion strains, growth OD

Measured: normalized growth

N[C@H](CO)Cc1ccccc1
inactive: locus YAL021C, strain ccr4, stronger effect = lower value 1.01 | locus YAL026C, strain drs2, stronger effect = lower value 1.02 | locus YAL030W, strain snc1, stronger effect = lower value 1.03 | locus YBL061C, strain skt5, stronger effect = lower value 1.03 | locus YBR009C, strain hhf1, stronger effect = lower value 1.03 | locus YBR023C, strain chs3, stronger effect = lower value 1.02 | locus YBR171W, strain sec66, stronger effect = lower value 1.02 | locus YBR231C, strain swc5, stronger effect = lower value 1.02 | locus YBR279W, strain paf1, stronger effect = lower value 1.01 | locus YCL011C, strain gbp2, stronger effect = lower value 1.01 | locus YCL016C, strain dcc1, stronger effect = lower value 0.998 | locus YCL061C, strain MRC1, stronger effect = lower value 1.02 | locus YCL069W, strain vba3, stronger effect = lower value 1.02 | locus YCR088W, strain abp1, stronger effect = lower value 1.01 | locus YDL005C, strain med2, stronger effect = lower value 1.01 | locus YDL040C, strain nat1, stronger effect = lower value 1.02 | locus YDR001C, strain nth1, stronger effect = lower value 1.02 | locus YDR069C, strain doa4, stronger effect = lower value 1.04 | locus YDR137W, strain rgp1, stronger effect = lower value 1.01 | locus YDR159W, strain sac3, stronger effect = lower value 1.06 | locus YDR195W, strain ref2 1.02 | locus YDR297W, strain sur2, stronger effect = lower value 1.05 | locus YDR334W, strain swr1, stronger effect = lower value 1.02 | locus YDR335W, strain msn5, stronger effect = lower value 1.01 | locus YDR392W, strain spt3, stronger effect = lower value 0.927 | locus YEL003W, strain gim4, stronger effect = lower value 1.03 | locus YEL037C, strain rad23, stronger effect = lower value 1.01 | locus YEL061C, strain CIN8 (second series), stronger effect = lower value 1.02 | locus YER015W, strain faa2, stronger effect = lower value 1.03 | locus YER016W, strain bim1, stronger effect = lower value 1.03 | locus YER111C, strain swi4, stronger effect = lower value 1.02 | locus YER155C, strain BEM2 (second series), stronger effect = lower value 1.02 | locus YFR010W, strain ubp6, stronger effect = lower value 1.04 | locus YGL167C, strain pmr1, stronger effect = lower value 1.02 | locus YGL173C, strain kem1, stronger effect = lower value 1.03 | locus YGL227W, strain vid30, stronger effect = lower value 1.03 | locus YGL240W, strain doc1, stronger effect = lower value 1.02 | locus YGL253W, strain hxk2, stronger effect = lower value 1.03 | locus YHR013C, strain ard1, stronger effect = lower value 1.03 | locus YHR027C, strain rpn1, stronger effect = lower value 1.02 | locus YHR030C, strain SLT2, stronger effect = lower value 1.07 | locus YHR079C, strain IRE1, stronger effect = lower value 1.05 | locus YHR142W, strain chs7, stronger effect = lower value 1.03 | locus YJL092W, strain hpr5, stronger effect = lower value 1.02 | locus YJL095W, strain BCK1 (second series), stronger effect = lower value 1.02 | locus YJL095W, strain BCK1, stronger effect = lower value 1.06 | locus YJL115W, strain asf1, stronger effect = lower value 1.01 | locus YJL129C, strain trk1, stronger effect = lower value 1.03 | locus YJL154C, strain vps35, stronger effect = lower value 1.02 | locus YJL164C, strain tpk1, stronger effect = lower value 0.994 | locus YJL166W, strain qcr8, stronger effect = lower value 1.02 | locus YJL187C, strain SWE1, stronger effect = lower value 1.01 | locus YJR066W, strain TOR1, stronger effect = lower value 0.974 | locus YKL160W, strain elf1, stronger effect = lower value 0.996 | locus YKR026C, strain gcn3, stronger effect = lower value 1.02 | locus YKR091W, strain srl3, stronger effect = lower value 1.01 | locus YLL001W, strain dnm1, stronger effect = lower value 1.01 | locus YLL026W, stronger effect = lower value 1.02 | locus YLL041C, strain sdh2, stronger effect = lower value 1.01 | locus YLR027C, strain aat2, stronger effect = lower value 1.01 | locus YLR113W, strain HOG1, stronger effect = lower value 1.05 | locus YLR221C, strain rsa3, stronger effect = lower value 1.03 | locus YLR258W, strain gsy2, stronger effect = lower value 1.05 | locus YLR262C, strain YPT6 (second series), stronger effect = lower value 1.02 | locus YLR320W, strain mms22, stronger effect = lower value 1.03 | locus YLR342W, strain FKS1, stronger effect = lower value 1.03 | locus YLR357W, strain rsc2, stronger effect = lower value 1.05 | locus YLR370C, strain arc18, stronger effect = lower value 1.04 | locus YLR384C, strain iki3, stronger effect = lower value 1 | locus YML120C, strain ndi1, stronger effect = lower value 1.01 | locus YMR058W, strain fet3, stronger effect = lower value 1.02 | locus YMR125W, strain sto1, stronger effect = lower value 1.01 | locus YMR129W, stronger effect = lower value 1.01 | locus YMR205C, strain PFK2, stronger effect = lower value 1.02 | locus YMR231W, strain pep5, stronger effect = lower value 1.02 | locus YNL071W, strain lat1, stronger effect = lower value 1.02 | locus YNL183C, strain NPR1, stronger effect = lower value 0.974 | locus YNL209W, strain ssb2, stronger effect = lower value 1.01 | locus YNL248C, strain rpa49, stronger effect = lower value 1.06 | locus YNL322C, strain KRE1 (second series), stronger effect = lower value 1.02 | locus YNR049C, strain mso1, stronger effect = lower value 1.02 | locus YOR001W, strain rrp6, stronger effect = lower value 1.03 | locus YOR070C, strain gyp1, stronger effect = lower value 1.01 | locus YOR080W, strain dia2, stronger effect = lower value 1.02 | locus YOR083W, strain WHI5, stronger effect = lower value 1 | locus YOR106W, strain vam3, stronger effect = lower value 1 | locus YOR231W, strain MKK1, stronger effect = lower value 1.07 | locus YOR265W, strain rbl2, stronger effect = lower value 1.01 | locus YOR270C, strain vph1, stronger effect = lower value 1.06 | locus YOR290C, strain snf2, stronger effect = lower value 0.978 | locus YPL051W, strain arl3, stronger effect = lower value 1.03 | locus YPL078C, strain atp4, stronger effect = lower value 0.99 | locus YPL106C, strain sse1, stronger effect = lower value 1 | locus YPL240C, strain hsp82, stronger effect = lower value 1.02 | locus YPL256C, strain CLN2, stronger effect = lower value 1.04

From PubChem BioAssay AID1159580 (chemical genetic matrix, 2015)
